Only some compounds are listed: those with a hit (about 7% of all), similar ones and a draw of the others.
PLK1 PBD inh: qHTS for Inhibitors of PLK1-PDB (polo-like kinase 1 - polo-box domain): Primary Screen; Serine/threonine-protein kinase PLK1 (Homo sapiens), P53350; Plk1 PBD binding of FITC phosphopeptide, fluorescence polarization; Potency, µM, for the others: max response, negative = inhibition, hits mostly inhibitors; 360,000 tested, 2.8% active; AID 720504, 2013; also: potency is read from the fitted curve at half-maximal effect; series mostly up to about 57 µM; % is scaled to controls: 0 for no effect and ±100 for the full control effect; nearly all actives have a fitted effect of over 65% in size
KAT2A inh: qHTS Assay for Inhibitors of GCN5L2. GCN5L2 HAT assay, ThioGlo1 CoA-SH fluorescence. Histone acetyltransferase KAT2A (Homo sapiens), Q92830. 390,000 tested, 0.21% active. AID 504327, 2011. Potency, µM (top dose mostly 58.9 µM), for inactives: at the highest dose activity change, negative = inhibition, most hits filed as inhibitors; also: potency is read from the fitted curve at half-maximal effect; % is scaled to controls: 0 for no effect and ±100 for the full control effect
Target sequence (Q92830 whole entry, looked up): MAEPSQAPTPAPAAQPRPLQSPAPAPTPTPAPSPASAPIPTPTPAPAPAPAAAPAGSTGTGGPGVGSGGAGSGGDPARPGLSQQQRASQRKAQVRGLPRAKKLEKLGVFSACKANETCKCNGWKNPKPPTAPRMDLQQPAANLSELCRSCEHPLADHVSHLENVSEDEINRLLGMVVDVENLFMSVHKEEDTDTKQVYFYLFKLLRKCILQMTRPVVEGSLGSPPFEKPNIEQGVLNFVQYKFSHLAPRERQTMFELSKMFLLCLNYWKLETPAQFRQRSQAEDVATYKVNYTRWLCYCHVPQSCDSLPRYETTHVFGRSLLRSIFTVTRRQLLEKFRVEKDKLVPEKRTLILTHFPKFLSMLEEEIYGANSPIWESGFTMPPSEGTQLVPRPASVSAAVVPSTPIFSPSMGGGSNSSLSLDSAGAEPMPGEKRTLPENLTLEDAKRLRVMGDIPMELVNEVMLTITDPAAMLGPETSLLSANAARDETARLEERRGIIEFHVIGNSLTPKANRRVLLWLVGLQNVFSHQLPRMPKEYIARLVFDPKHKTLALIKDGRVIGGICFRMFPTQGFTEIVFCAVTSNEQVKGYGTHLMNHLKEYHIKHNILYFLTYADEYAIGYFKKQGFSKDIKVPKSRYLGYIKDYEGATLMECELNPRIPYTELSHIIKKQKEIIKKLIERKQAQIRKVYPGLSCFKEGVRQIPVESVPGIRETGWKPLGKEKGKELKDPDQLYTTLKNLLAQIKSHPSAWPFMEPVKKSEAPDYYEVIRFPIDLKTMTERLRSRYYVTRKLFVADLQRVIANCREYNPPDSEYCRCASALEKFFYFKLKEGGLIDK
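qHTS, 1536-well. 20nM enzyme, pH 7.5 HEPES/EDTA/Tween-20 buffer; 15 min compound preinc., RT. Start: 75uM H3(1-25), 70uM AcCoA, 50uM ThioGlo1. Read Ex340/Em540 at t=0 (autofluorescence flag) and t=20 min.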
PI5P4K alpha inh: qHTS for Inhibitors of phosphatidylinositol 5-phosphate 4-kinase (PI5P4K); Phosphatidylinositol 5-phosphate 4-kinase type-2 alpha (Homo sapiens), P48426; PI5P4Kalpha enzyme, ADP-Glo luminescence, 60 min; stronger effect = lower value; max response, %; 330,000 tested, 1.2% active; active = max response of -50% or lower; inconclusive = between -30% and -50%; inactive = -30% or higher; also: value at the top dose of about 77 µM; % is scaled to controls: 0 for no effect and ±100 for the full control effect
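ADP-Glo luminescence end-point read after a 60 min room-temperature kinase reaction of PI5P4Kalpha plus substrate, initiated with ATP at 5 microM final. Buffer: 0.038 M HEPES pH 7.4, EGTA, 0.1% CHAPS, 5% DMSO.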
HP1b binding inh: HTS for Inhibitors of HP1-beta Chromodomain Interactions with Methylated Histone Tails; Chromobox protein homolog 1 (Homo sapiens), P83916; AlphaScreen HP1-beta / biotin-H3K9me3 peptide binding; Potency, µM (highest dose often 114 µM), for inactives: top-dose activity change, negative = inhibition, usual class: inhibitors; 390,000 tested, 0.56% active; also: potency is read from the fitted curve at half-maximal effect; nearly all actives have a fitted effect of over 70% in size
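AlphaScreen: HP1-beta (50 nM) preformed 30 min with biotin-H3(1-18)K9me3 peptide (50 nM) in PBS pH 7.4, 0.01% Tween-20. Compound added for 30 min at RT, then streptavidin donor/nickel chelate acceptor beads (10 ug/mL) for 30 min.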
BAZ2B block: qHTS Assay for Inhibitors of BAZ2B. Bromodomain adjacent to zinc finger domain protein 2B (Homo sapiens), Q9UIF8. Potency, µM (highest dose often 114 µM), for the others: top-dose activity change, negative = inhibition, most hits filed as inhibitors. AlphaScreen BAZ2B-H3K14Ac peptide displacement. 360,000 tested, 4.4% active; also: potency is read from the fitted curve at half-maximal effect; % is scaled to controls: 0 for no effect and ±100 for the full control effect; nearly all actives have a fitted effect of over 60% in size
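BAZ2B 50 nM plus b-H3(5-23)K14Ac 50 nM, PBS pH 7.4/0.01% Tween-20, 30 min RT; compound added (max 110 uM), 30 min RT; streptavidin donor/Ni-chelate acceptor beads 10 ug/mL final, 20 min dark; AlphaScreen read.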
JMJD2A Tudor inh: qHTS Assay for Inhibitors of JMJD2A-Tudor Domain; Lysine-specific demethylase 4A (Homo sapiens), O75164; AlphaScreen JMJD2A-Tudor / H3K4me3 peptide binding; Potency, µM (highest dose often 114 µM), without a hit: at the highest dose activity change, negative = inhibition, actives largely listed as inhibitors; 390,000 tested, 4.4% active; AID 504339, 2011; also: potency is read from the fitted curve at half-maximal effect; % is scaled to controls: 0 for no effect and ±100 for the full control effect; nearly all actives have a fitted effect of over 50% in size
* marks the source's active call; other numbers are inactive results; i = inactive; ? = inconclusive; . = no result given; ! = not confirmed by another sample; [ ] = dose if it differs, or a comment. Unless noted, calls follow the shape of the dose curve; as a rule, active = well fitted curve in the direction sought with a large enough effect; inconclusive = small, poorly fitted or top-dose-only effect, or another doubt; inactive = no such curve, though single readings can be large; an effect the other way counts as inactive or inconclusive.

SMILES	PLK1 PBD inh	KAT2A inh	PI5P4K alpha inh	HP1b binding inh	BAZ2B block	JMJD2A Tudor inh
COC(=O)c1ccccc1NC(=O)c1sc2nc(C)cc(C)c2c1NC(=O)c1ccccc1Cl	.	-2.5%	.	13.3%	-6.7%	-17.5%
CC1CN(C(=O)C(C)N2CCN(c3cccc(Cl)c3)CC2)CC(C)O1 (centres undefined)	29.9µM*	-11.7%	-10.5	?	-2.8%	63.1µM*
Cc1cccc(NC(=O)c2nc(S(C)(=O)=O)ncc2Cl)c1	.	0.6%	.	36.1%	-1.2%	-25.6%
C1CCN2CC3CC(CN4CCCC[C@@H]34)[C@H]2C1	-4.7%	.	-1.9	74.6%	.	-10.1%
COc1ccc(Cn2nnnc2C(C(C)C)N2CCN(c3ccccc3OC)CC2)cc1 (centres undefined)	-1.2%	-1.3%	14.0	26.3%	-12.6%	-19.4%
O=C1N/C(=N/O)S/C1=C/c1cccnc1	23.8µM*	-3.7%	-55.4*	0.1%	?	-14.1%
Cc1ccc(CN(C)C(=O)CN2C(=O)NC3(CCCc4ccccc43)C2=O)c(C)c1 (centres undefined)	-4.4%	-2.2%	1.6	40.7%	-6.7%	-22.3%
Cc1cc(-c2[nH]nc3c2C(c2ccsc2)C(C#N)=C(N)O3)c(C)s1 (centres undefined)	-28.5%	-8.4%	-52.3*	8.7%	3.4%	-25.0%
COC(=O)[C@H](C)NC(=O)c1cc2c(cn1)[nH]c1ccccc12	1.34µM*	-26.3%	?	?	?	39.8µM*
COc1cc(OC)cc(C(=O)N2CCC(N3CCN(c4ccccc4OC)CC3)CC2)c1	-0.5%	0.2%	-15.1	?	50.1µM*	1.12µM*
CCCCCCC(=O)N(O)C1CC(=O)N(c2ccc(Br)cc2)C1=O (centres undefined)	?	-22.6%	.	-64.8%	-9.8%	25.1µM*
COc1cccc2cc3c(=O)n(-c4ccccc4)nc-3oc12	29.9µM*	-9.2%	-11.1	-8.7%	?	44.7µM*
O=C1c2cccc3cccc(c23)N1Cc1cccc(F)c1	2.9%	-6.9%	0.2	i	381.7%	482.5%
COc1cc(C(=O)N2CCN(C3CCCCC3)CC2)cc(OC)c1OC	-9.3%	-1.3%	-1.8	?	?	56.2µM*
CC(C)c1ccc(NC(=O)C(NS(=O)(=O)c2ccc3c(c2)CCC(=O)N3)c2ccccc2)cc1 (centres undefined)	.	-0.2%	.	6.0%	-11.7%	-26.6%
Cc1ccc(NC(=O)CCC(=O)c2ccc(Cl)s2)nc1	-17.9%	-21.0%	?	17.2%	56.2µM*	-30.4%
Cc1ccc(SCCNC(=O)CN(c2ccccc2)S(=O)(=O)N(C)C)cc1	.	-9.7%	.	29.0%	1.1%	7.9%
S=C(N/N=C/c1ccccc1)N1CCOCC1	-0.6%	0.7%	-2.9	19.5%	?	89.1µM*
COc1ccc(Nc2c3c(nc4ccccc24)CCC3)c(OC)c1	4.9%	-37.8%	3.2	13.6%	0.1%	-12.5%
Cc1nnsc1C(=O)Oc1ccc(C#N)cc1	.	-1.8%	.	17.2%	?	89.1µM*
CCC(=O)Nc1nc2nc(C)cc(=O)n2[nH]1	-1.2%	-11.7%	-1.6	4.8%	56.2µM*	31.6µM*
CC(CNC(=O)CCc1nnc2ccc(N3CCC4(CC3)OCCO4)nn12)c1ccccc1 (centres undefined)	-12.1%	-7.0%	12.6	18.5%	-16.9%	-9.4%
CCOc1ccc(NS(=O)(=O)c2ccc3c(c2)N(C(C)=O)CCS3)cc1	26.7µM*	-2.4%	-22.0	-9.4%	-20.1%	?
CCN1CCc2c(sc(NC(=O)c3ccc(C(=O)c4ccccc4)cc3)c2C(N)=O)C1	-2.3%	-2.9%	-20.1	8.2%	39.8µM*	?
Cc1ccccc1OCC(=O)N/N=C1\SCC(=O)N1Cc1ccccc1	26.7µM*	-7.6%	-8.2	?	-28.8%	-20.6%[57.1 µM]
SMILES	PLK1 PBD inh	KAT2A inh	PI5P4K alpha inh	HP1b binding inh	BAZ2B block	JMJD2A Tudor inh
CC1(C)CNc2cc(N)ccc2S1	-13.8%	-7.2%	-26.5	?	44.7µM*	44.7µM*
CC(=O)Nc1cccc(S(=O)(=O)N2CCCN(S(=O)(=O)c3ccc4c(c3)OCCO4)CC2)c1	.	.	.	.	.	-15.6%
Cc1cc(NC(=O)CSc2nc3cc(C(=O)NCCCOC(C)C)ccc3c(=O)n2Cc2ccco2)no1	2.7%	-4.7%	-3.2	-0.6%	-10.3%	-11.0%
O=[N+]([O-])c1cc(Br)c2nsnc2c1N1CCOCC1	2.4%	?	-3.9	20µM*	31.6µM*	39.8µM*
Cc1cccc(C)c1OCC(=O)N/N=C/c1cc2c(cc1[N+](=O)[O-])OCO2	-10.0%	-6.0%[0.501 µM]	.	18.5%	-18.5%	-30.8%
O=C(Nc1ccc2oc(-c3ccncc3)nc2c1)c1cccs1	-3.6%	-18.5%	-10.6	49.3%	56.2µM*	-32.5%
O=C(CCCl)N1c2ccccc2C=Cc2ccccc21	2.1%	.	-1.7	17.2%	.	-12.3%
CCNC(=O)c1sc(=S)n(-c2ccc(C)cc2)c1N	?	-1.7%	.	?	-29.9%	-18.8%
NCCCCNc1ncnc2ccc(-c3ccc4c(c3)OCO4)cc12	.	.	.	.	.	-31.9%
Cc1ccc(N2CC(C(=O)NCCS(=O)(=O)N3CCN(c4ccccc4F)CC3)CC2=O)cc1 (centres undefined)	10.6µM*	-4.2%	?	0.9%	-14.6%	15.8µM*!
Cc1cc(/C=C(\C#N)C(=O)NCc2cccs2)c(C)n1-c1ccccc1F	26.7µM*	-10.0%	4.1	-23.4%	-27.3%	-7.6%[11.4 µM]
CC(=O)C1=C(O)C(=O)N(CCC(=O)O)C1c1ccccc1[N+](=O)[O-] (centres undefined)	-9.1%	1.3%	-6.0	2.8%	?	-25.9%
Cc1ccccc1NC(=O)Cn1c(O)c(N=NC(=O)c2ccccc2O)c2ccccc21	-7.9%	?	-18.6	16.2%	63.1µM*	-32.4%
CC1CCCCC1NC(=O)/C(C#N)=C/c1ccc(F)c(F)c1 (centres undefined)	-3.1%	2.0%	5.6	29.7%	3.8%	-13.1%
O=C(Nc1cnc(N2CCN(c3ccccc3)CC2)c(C(=O)O)c1)c1cccs1	.	-13.5%	.	-9.0%	50.1µM*	79.4µM*
COc1cccc(-c2nc(SCc3cc(=O)c4cc(Cl)ccc4[nH]3)n[nH]2)c1	.	-3.7%	.	31.1%[57 µM]	4.2%	-11.4%

Screens: PubChem BioAssay, National Center for Advancing Translational Sciences (NCATS)
